The supplement of paper PMC12282887
± gives the standard deviation of the averaged measurements.

What was measured:
Assay in all cases: promoter activity interaction Z-score (Lux/OD deviation from empty-vector control); higher = stronger promoter induction by the compound
[1] = system: E. coli BW25113 acrABp lux reporter
Method in brief: (§1)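 E. coli BW25113 (wild type or marA, soxS or rob deletion) carrying low-copy luxCDABE promoter reporters grew in 40 µl LB Lennox in 384-well plates at 37°C. Each compound was tested at four 1:2 dilutions in biological duplicates. OD600 and luminescence were read every 30 min for 12 h. Areas were taken over 0–8 h (wild type) or 1–9 h (mutants), and wells below 10% of median growth area were removed. The score is the Z-transformed residual of growth-normalised luminescence fitted against the empty-vector control.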

[2] = system: E. coli BW25113 micFp lux reporter
Method in brief: as §1

[3] = system: E. coli BW25113 ompFp lux reporter
Method in brief: as §1

[4] = system: E. coli BW25113 robp lux reporter
Method in brief: as §1

[5] = system: E. coli BW25113 soxSp lux reporter
Method in brief: as §1

[6] = system: E. coli BW25113 tolCp lux reporter
Method in brief: as §1

[7] = 18.1 µg/ml, genetic background: wild type
[8] = 18.1 µg/ml, genetic background: ΔmarA
[9] = 18.1 µg/ml, genetic background: Δrob
[10] = 18.1 µg/ml, genetic background: ΔsoxS
[11] = 36.3 µg/ml, genetic background: wild type
[12] = 36.3 µg/ml, genetic background: ΔmarA
[13] = 36.3 µg/ml, genetic background: Δrob
[14] = 36.3 µg/ml, genetic background: ΔsoxS
[15] = 72.6 µg/ml, genetic background: wild type
[16] = 72.6 µg/ml, genetic background: ΔmarA
[17] = 72.6 µg/ml, genetic background: Δrob
[18] = 72.6 µg/ml, genetic background: ΔsoxS
[19] = 145.1 µg/ml, genetic background: wild type
[20] = 145.1 µg/ml, genetic background: ΔmarA
[21] = 145.1 µg/ml, genetic background: Δrob
[22] = 145.1 µg/ml, genetic background: ΔsoxS

Oc1cc(O)c2c(c1)O[C@@H](c1ccc(O)c(O)c1)[C@H](O)C2 [Catechin]
promoter activity interaction Z-score [1, 7]: 0.118 ± 0.17 | promoter activity interaction Z-score [1, 8]: -0.352 ± 0.15 | promoter activity interaction Z-score [1, 9]: 0.3299 ± 0.003 | promoter activity interaction Z-score [1, 10]: -0.306 ± 0.42 | promoter activity interaction Z-score [1, 11]: 0.149 ± 0.084 | promoter activity interaction Z-score [1, 12]: -1.14 ± 0.28 | promoter activity interaction Z-score [1, 13]: 0.394 ± 0.14 | promoter activity interaction Z-score [1, 14]: -0.191 ± 0.27 | promoter activity interaction Z-score [1, 15]: -0.243 ± 0.23 | promoter activity interaction Z-score [1, 16]: -0.35 ± 0.0073 | promoter activity interaction Z-score [1, 17]: 0.0378 ± 0.18 | promoter activity interaction Z-score [1, 18]: -0.0752 ± 0.23 | promoter activity interaction Z-score [1, 19]: -0.205 ± 0.27 | promoter activity interaction Z-score [1, 20]: -0.135 ± 0.26 | promoter activity interaction Z-score [1, 21]: 0.0277 ± 0.083 | promoter activity interaction Z-score [1, 22]: -0.364 ± 0.16 | promoter activity interaction Z-score [2, 7]: -0.45 ± 0.11 | promoter activity interaction Z-score [2, 8]: -0.0948 ± 0.022 | promoter activity interaction Z-score [2, 9]: -0.0243 ± 0.03 | promoter activity interaction Z-score [2, 10]: -0.43 ± 0.036 | promoter activity interaction Z-score [2, 11]: -0.372 ± 0.21 | promoter activity interaction Z-score [2, 12]: -0.115 ± 0.1 | promoter activity interaction Z-score [2, 13]: -0.0591 ± 0.057 | promoter activity interaction Z-score [2, 14]: -0.4729 ± 0.00069 | promoter activity interaction Z-score [2, 15]: -0.209 ± 0.095 | promoter activity interaction Z-score [2, 16]: -0.0545 ± 0.022 | promoter activity interaction Z-score [2, 17]: -0.0723 ± 0.19 | promoter activity interaction Z-score [2, 18]: -0.295 ± 0.12 | promoter activity interaction Z-score [2, 19]: -0.569 ± 0.15 | promoter activity interaction Z-score [2, 20]: -0.0791 ± 0.1 | promoter activity interaction Z-score [2, 21]: -0.0881 ± 0.0077 | promoter activity interaction Z-score [2, 22]: -0.263 ± 0.028 | promoter activity interaction Z-score [3, 7]: 0.365 ± 0.41 | promoter activity interaction Z-score [3, 8]: -0.591 ± 0.23 | promoter activity interaction Z-score [3, 9]: -0.0407 ± 0.17 | promoter activity interaction Z-score [3, 10]: -0.757 ± 0.35 | promoter activity interaction Z-score [3, 11]: 0.374 ± 0.65 | promoter activity interaction Z-score [3, 12]: -0.588 ± 0.15 | promoter activity interaction Z-score [3, 13]: 0.0282 ± 0.096 | promoter activity interaction Z-score [3, 14]: -0.571 ± 0.38 | promoter activity interaction Z-score [3, 15]: 0.326 ± 0.55 | promoter activity interaction Z-score [3, 16]: -0.202 ± 0.48 | promoter activity interaction Z-score [3, 17]: -0.391 ± 0.39 | promoter activity interaction Z-score [3, 18]: -0.391 ± 0.094 | promoter activity interaction Z-score [3, 19]: -0.0294 ± 0.93 | promoter activity interaction Z-score [3, 20]: -0.395 ± 0.18 | promoter activity interaction Z-score [3, 21]: 0.079 ± 0.47 | promoter activity interaction Z-score [3, 22]: -0.14 ± 0.27 | promoter activity interaction Z-score [4, 7]: 1.06 ± 0.79 | promoter activity interaction Z-score [4, 8]: -0.456 ± 0.041 | promoter activity interaction Z-score [4, 9]: 0.533 ± 0.081 | promoter activity interaction Z-score [4, 10]: 0.443 ± 0.12 | promoter activity interaction Z-score [4, 11]: 0.0214 ± 0.94 | promoter activity interaction Z-score [4, 12]: -0.758 ± 0.23 | promoter activity interaction Z-score [4, 13]: 0.0934 ± 0.32 | promoter activity interaction Z-score [4, 14]: 0.783 ± 1.1 | promoter activity interaction Z-score [4, 15]: 0.124 ± 0.48 | promoter activity interaction Z-score [4, 16]: -0.279 ± 0.31 | promoter activity interaction Z-score [4, 17]: -0.125 ± 0.14 | promoter activity interaction Z-score [4, 18]: -0.0104 ± 0.026 | promoter activity interaction Z-score [4, 19]: 0.00344 ± 0.46 | promoter activity interaction Z-score [4, 20]: 0.234 ± 0.22 | promoter activity interaction Z-score [4, 21]: -0.253 ± 0.025 | promoter activity interaction Z-score [4, 22]: 0.154 ± 0.41 | promoter activity interaction Z-score [5, 7]: -0.0785 ± 0.09 | promoter activity interaction Z-score [5, 8]: 0.187 ± 0.029 | promoter activity interaction Z-score [5, 9]: 0.051 ± 0.17 | promoter activity interaction Z-score [5, 10]: -0.175 ± 0.061 | promoter activity interaction Z-score [5, 11]: -0.0143 ± 0.021 | promoter activity interaction Z-score [5, 12]: 0.127 ± 0.097 | promoter activity interaction Z-score [5, 13]: 0.055 ± 0.095 | promoter activity interaction Z-score [5, 14]: -0.0693 ± 0.098 | promoter activity interaction Z-score [5, 15]: -0.0515 ± 0.13 | promoter activity interaction Z-score [5, 16]: 0.0702 ± 0.24 | promoter activity interaction Z-score [5, 17]: 0.012 ± 0.11 | promoter activity interaction Z-score [5, 18]: -0.155 ± 0.42 | promoter activity interaction Z-score [5, 19]: -0.342 ± 0.028 | promoter activity interaction Z-score [5, 20]: -0.0381 ± 0.14 | promoter activity interaction Z-score [5, 21]: -0.122 ± 0.12 | promoter activity interaction Z-score [5, 22]: -0.346 ± 0.37 | promoter activity interaction Z-score [6, 7]: 0.35 ± 1.1 | promoter activity interaction Z-score [6, 8]: 0.209 ± 0.5 | promoter activity interaction Z-score [6, 9]: 0.0748 ± 1.2 | promoter activity interaction Z-score [6, 10]: -0.253 ± 0.35 | promoter activity interaction Z-score [6, 11]: -0.149 ± 0.74 | promoter activity interaction Z-score [6, 12]: -0.0811 ± 0.12 | promoter activity interaction Z-score [6, 13]: 0.0597 ± 0.79 | promoter activity interaction Z-score [6, 14]: -0.531 ± 0.23 | promoter activity interaction Z-score [6, 15]: -0.323 ± 0.58 | promoter activity interaction Z-score [6, 16]: 0.371 ± 0.19 | promoter activity interaction Z-score [6, 17]: -0.107 ± 0.25 | promoter activity interaction Z-score [6, 18]: -0.249 ± 0.24 | promoter activity interaction Z-score [6, 19]: -0.897 ± 0.36 | promoter activity interaction Z-score [6, 20]: 0.397 ± 0.58 | promoter activity interaction Z-score [6, 21]: 0.104 ± 0.68 | promoter activity interaction Z-score [6, 22]: 0.637 ± 0.9
